SW480 rerep – induces DNA re-replication in SW480 colon adenocarcinoma cells | SW480 DNA re-replication, Hoechst DNA content imaging, 48 h | Potency, µM (titrated, usually from 46.1 µM), inactives show at the highest dose re-replication activation, actives largely listed as activators | 340,000 compounds, 1.8% hits | AID 624297; also: potency is read from the fitted curve at half-maximal effect; % of control where 0% means no effect; nearly all actives have a fitted effect of over 55% in size
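DNA re-replication was detected as more nuclei of elevated Hoechst intensity after 48 hr exposure to compound (23 nL pinned per well of 250 cells).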
KB-V1 cytotox – kills drug-selected multidrug resistant KB-V1 cells; KB-V1 MDR cells viability, CellTiter-Glo, 72 h; Potency, µM (top dose mostly 46.1 µM), most hits filed as cytotoxic; 400,000 compounds, 3.4% hits; AID 1347076; also: potency is read from the fitted curve at half-maximal effect; % is scaled to controls: 0 for no effect and ±100 for the full control effect; nearly all actives have a fitted effect of over 60% in size
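KB-V1 MDR subline cells in DMEM (phenol-red free, 10% FBS) exposed to compounds in qHTS concentration series for 72 h at 37 degrees C. Viability read by CellTiter-Glo luminescence; concentration-effect curves fitted after normalization and correction.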
IL-1B inflam inh – inhibitors of inflammasome signaling (IL-1 beta secretion). 360,000 compounds, 4.7% hits. THP-1 LPS/ATP IL-1B secretion, AlphaLISA, 16 h; stronger effect = lower value. activity change, % at 57.5 µM. AID 743279; in the data active = activity change below about -50%; inconclusive = mostly about -30% to -49%; also: % is scaled to controls: 0 for no effect and ±100 for the full control effect
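Secreted IL-1B measured by AlphaLISA bead assay after 16 h compound exposure of THP-1 cells; compounds (final up to 57.5 uM) added 1 h before LPS (250 ng/mL) and ATP (1.25 mM) stimulation; lower signal means less secretion.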
KB-3-1 tox – kills parental KB-3-1 adenocarcinoma cells | KB-3-1 viability, CellTiter-Glo ATP luminescence, 72 h | 400,000 compounds, 1.4% hits | Potency, µM (highest dose often 46.1 µM), actives largely listed as cytotoxic; also: potency is read from the fitted curve at half-maximal effect; % is scaled to controls: 0 for no effect and ±100 for the full control effect; nearly all actives have a fitted effect of over 60% in size
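Here the drug-naive KB-3-1 line serves as comparator for MDR sub-line selectivity; cells received compound titrations, 72 h at 37 °C, then CellTiter-Glo readout.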
MCF10A rerep – inducers of DNA re-replication in MCF 10A breast cells; MCF 10A DNA re-replication, Hoechst nuclear intensity, 48 h; AID 624296; 350,000 compounds, 2.9% hits; Potency, µM (series often up to 46.1 µM), without a hit: at the highest dose activity, positive = re-replication, actives largely listed as activators; also: potency is read from the fitted curve at half-maximal effect; % of control where 0% means no effect; nearly all actives have a fitted effect of over 50% in size
An asterisk follows results filed as active; i = inactive; ? = inconclusive; . = no result given. The list is not random: actives were taken first. Their share in the collection is about 9.9%. Unless noted, calls follow the shape of the dose curve; as a rule, active = well fitted curve in the direction sought with a large enough effect; inconclusive = small, poorly fitted or top-dose-only effect, or another doubt; inactive = no such curve, though single readings can be large; an effect the other way counts as inactive or inconclusive.

SMILES	SW480 rerep	KB-V1 cytotox	IL-1B inflam inh	KB-3-1 tox	MCF10A rerep
Cc1ccc(-c2c[n+](CC(=O)OCc3ccccc3)c3n2CCC3)cc1	9.2µM*	i	6.5	i	?
CCCCNC(=S)N(CCN(C)C)Cc1cc2cc3c(cc2[nH]c1=O)OCCO3	-3.2%	i	-51.2*	i	3.9%
Nc1ccccc1-c1ccc([N+](=O)[O-])cc1	?	i	-0.7	?	23.1µM*
Cc1ccc(CNC(=O)C2CCCN2C(=O)Nc2ccc(F)cc2)cc1 (centres undefined)	19.7%	i	0.0	i	-3.0%
Cc1nc2sccc2c(=O)n1N	-50.8%	i	8.1	i	-6.3%
C/C(=C\c1ccccc1)C(=O)Nc1cc(C)on1	-5.1%	i	-4.0	i	-2.0%
N#Cc1c(N)n(CCc2ccc(F)cc2)c2nc3ccccc3nc12	14.6µM*	i	-56.6*	i	?
CCn1c(CN2CCOCC2)nc2cc(NC(=O)c3ccc([N+](=O)[O-])cc3)ccc21	.	?	.	16.4µM*	.
Cc1cc(C)c2c(n1)nn1c(NCCCN(C)C)cc(C)nc21	20.6µM*	i	-15.2	i	?
O=C(CSC1=NC2(CCCCC2)N=C1c1ccccc1)Nc1ccc2c(c1)OCCO2	?	i	-80.4*	i	?
CN(C(=O)COC(=O)CCC(=O)c1ccc(F)cc1)C1CCCCC1	-6.3%	i	22.8	i	1.8%
NC(=NCCc1ccc(Cl)cc1)NS(=O)(=O)c1ccccc1	12.3%	i	0.7	i	0.3%
Cc1oc(-c2ccccc2)cc1C(=O)Nc1cccc2ccccc12	?	?	-66.4*	?	?
CCOc1ccc(-n2c(-c3ccc(Cl)cc3)c[n+]3c2SCC3)cc1	0.5%	i	-86.0*	16.4µM*	?
Cc1cncn1CCc1nc2c3ccccc3nc(SCC(=O)Nc3cccc(Cl)c3)n2n1	?	?	-96.6*	?	?
COc1ccc(S(=O)(=O)Nc2cccc3c2O[C@H](CN(C)S(=O)(=O)c2ccccc2)[C@@H](C)CN([C@H](C)CO)C3=O)cc1	0.82µM*	?	-11.2	i	-0.4%
O=C1/C(=N\S(=O)(=O)c2cccs2)C([n+]2cccc(Cc3ccccc3)c2)=C([O-])c2ccccc21	8.2µM*	i	.	?	0.5%
COc1ccc(Cn2c(N)c(C#N)c3nc4ccccc4nc32)cc1	9.2µM*	?	7.7	i	7.31µM*
Cc1c(/C=N/NC(=O)CNc2ccccc2)c2ccccn2c1C(=O)c1ccc(Cl)cc1	-18.0%	2.31µM*	?	i	6.8%
O=C(c1ccccc1)N1N=C(c2ccccc2)CC1c1ccccc1 (centres undefined)	?	i	-10.4	i	29.7%
CCOC(=O)c1c(C)n(C)c2ccc(OCC(N)=O)cc12	-19.8%	?	-13.6	i	-3.3%
COc1ccc(Nc2nc(NCc3ccco3)nc(N3CCOCC3)n2)cc1	105.0%	i	-57.1*	i	6.8%
CN(C)C(=O)COc1ccc(C(=O)/C=C/c2cccnc2)cc1	?	i	-101.0*	?	?
COc1ccc(C2N3CC4(C)CN2CC(c2ccccc2)(C3)C4=O)cc1 (centres undefined)	.	i	.	i	.
CCc1nc2c(OCc3cc(Cl)cc(Cl)c3)cccn2c1N(C)C(=O)c1ccc(OC)cc1	.	?	?	i	.
SMILES	SW480 rerep	KB-V1 cytotox	IL-1B inflam inh	KB-3-1 tox	MCF10A rerep
COc1ccc(C(=O)Nc2ccc(Cl)cc2C(=O)NCc2ccco2)cc1OC	-2.4%	?	-57.6*	i	?
O=C(Cn1ncc2c([nH]c3ccccc32)c1=O)N1CCN(c2ccccn2)CC1	-22.2%	i	34.1	i	5.9%
O=C(CSc1n[nH]c(-c2ccncc2)n1)Nc1ccc(F)cc1	3.0%	i	53.8	i	0.3%
COc1ccc(/C=C/C(=O)N(C)c2ccccc2C(=O)O)cc1	-4.9%	i	-0.7	i	-6.4%
CCN1CCc2c(sc(NC(=O)c3cc4ccccc4cc3OC)c2C(N)=O)C1	11.6µM*	i	-99.6*	?	18.4µM*
CC(C)(C)NNC(=S)Nc1cccc(F)c1	13.9%	i	.	i	?
CCOC(=O)c1cccc(NC(=O)c2cc3c(=O)n(C)c4ccccc4c3n2C)c1	.	i	.	i	.

Screening results as filed in PubChem.
